Compounds without any hit were thinned out: in the full panel of roughly 79,000, 15% have a hit. The source made the active and inactive calls. Cut-off read from the data, not from the text of the source: active = growth inhibition above about 70%; inactive = the rest.

13 molecules from PubChem BioAssay (NCI) can be followed below.

The experiment in a line: NCI Yeast Anticancer Drug Screen. Data for the mlh1 rad18 strain (AID 175). Particulars: S. cerevisiae mlh1 rad18 strain growth inhibition; at 50.0 µM; hits give high values. A digest of the protocol:
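Steps: expose repair-defective yeast to compound; measure growth; express inhibition against vehicle-treated controls.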
Take `CCOC(=O)C1C(O)=C(P(=O)(C2=C(O)C(C(=O)OCC)C(c3ccc(OC(C)=O)cc3)C(C(=O)O)C2=O)N(CCCl)CCCl)C(=O)C(C(=O)O)C1c1ccc(OC(C)=O)cc1` (stereo not drawn): the growth inhibition is 61.2% (inactive).
Regarding `c1ccc([As+](c2ccccc2)(c2ccccc2)c2cccc3ccccc23)cc1`, the growth inhibition was 98.8% (active).
Turning to `CCCCCCCCc1ccc(OCCN(CCCl)CCCl)cc1`, the growth inhibition is 99.2% (active).
As to `S=C=NCCc1ccccc1`, the growth inhibition was 61.6% (inactive).
As for `COC1=C(Cl)C(=O)c2ccccc2C1=O`, the growth inhibition is 99.4% (active).
The figure for `CN(C)c1ccc(N=Nc2cccc(C(=O)[O-])c2)cc1.CN(C)c1ccc(N=Nc2cccc(C(=O)[O-])c2)cc1.NC1CCCCC1N.O=[N+]([O-])O.[Pt+4]` is 92% (active).
As for `CCOC(=O)c1ccc(N=Cc2ccc(N(CCCl)CCCl)cc2C)cc1`, the growth inhibition is 37.9% (inactive).
The figure for `O=c1s[se]c2ccccc12` is 91.9% (active); for `CC1CCC2(OC1)OC1C(O)C3C4CCC5CC(OC6OC(CO)C(OC7OC(CO)C(O)C(OC8OCC(O)C(O)C8O)C7OC7OC(CO)C(O)C(OC8OC(CO)C(O)C(O)C8O)C7O)C(O)C6O)C(O)CC5(C)C4CCC3(C)C1C2C` (stereo not drawn) it is 88% (active); for `CN(C)c1ccc(/C=C/c2cc3scc(-c4ccccc4)[n+]3c3ccccc23)cc1` it is 99.2% (active).
As to `CSCCC([NH-])C(=O)O.CSCCC([NH-])C(=O)O.[Zn+2]` (stereo not drawn), the growth inhibition was 99.3% (active).
The figure for `O=C(O)CN1CCN(CC(=O)O)CC(=O)[O][Hg][O]C(=O)C1` is 99.2% (active); for `Cc1c2ccncc2c(CN(CCCl)CCCl)c2c3ccccc3n(C)c12` it is 91.8% (active).
